# High-throughput results (PubChem)
# MITF inh – inhibitors of human MITF | AlphaScreen MITF homodimerization, bead proximity signal | inhibition, % at 2.6 µM | AID 1259374 | O75030 | 0.91% of 650,000 active; in the data active = inhibition above about 50%
# TEAD-YAP inh – TEAD-YAP interaction inhibition; HEK-TIYL cells, TEAD-Gal4/YAP UAS-luciferase luminescence; inhibition, % at 9.12 µM; 1.4% of 640,000 active; AID 1259422; in the data active = inhibition above about 32%
# GPR151 ag – activators of human GPR151. Q8TDV0. PathHunter beta-arrestin GPR151 cells, luminescence. activation, % at 11.2 µM. 1% of 650,000 active. AID 1508602; in the data active = activation above about 4.9%
# FBW7 act – human FBW7 E3 ligase activation, primary screen; Q969H0; AlphaScreen FBW7–phospho-cyclin E peptide binding, activator screen; normalized activity (activation), % at 26.1 µM; 0.13% of 650,000 active; in the data active = normalized activity above about 1.9%;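 note: purified mutant Fbw7 with reduced substrate affinity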
# Target sequence (Q969H0 whole entry, looked up): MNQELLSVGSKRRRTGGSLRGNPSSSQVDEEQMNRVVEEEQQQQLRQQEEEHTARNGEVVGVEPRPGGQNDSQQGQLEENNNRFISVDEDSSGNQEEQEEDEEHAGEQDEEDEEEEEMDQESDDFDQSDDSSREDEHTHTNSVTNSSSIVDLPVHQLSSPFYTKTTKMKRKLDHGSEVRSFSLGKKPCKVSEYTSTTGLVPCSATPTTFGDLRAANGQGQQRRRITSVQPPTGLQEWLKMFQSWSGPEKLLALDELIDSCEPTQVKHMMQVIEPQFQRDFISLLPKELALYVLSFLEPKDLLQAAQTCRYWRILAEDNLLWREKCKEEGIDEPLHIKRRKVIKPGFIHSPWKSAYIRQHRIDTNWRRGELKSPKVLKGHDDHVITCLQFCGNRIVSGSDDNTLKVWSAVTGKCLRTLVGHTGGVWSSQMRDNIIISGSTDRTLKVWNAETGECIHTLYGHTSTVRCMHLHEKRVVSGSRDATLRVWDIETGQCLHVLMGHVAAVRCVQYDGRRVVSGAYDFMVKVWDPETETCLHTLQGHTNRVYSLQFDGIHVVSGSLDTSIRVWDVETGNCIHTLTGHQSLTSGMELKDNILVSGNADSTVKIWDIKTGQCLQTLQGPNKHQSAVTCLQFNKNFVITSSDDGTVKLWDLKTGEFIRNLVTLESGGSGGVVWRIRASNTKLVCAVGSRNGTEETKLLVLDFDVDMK
# MITF confirm – human MITF inhibition, confirmation | shares compounds with MITF inh | AlphaScreen MITF homodimerization, biotin/His-MITF beads | inhibition, % at 2.6 µM | 16% of 4,700 active;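 active = inhibition above a cutoff derived from the DMSO control wells, cut at about 28% in these data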;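 note: inhibitors lower the bead chemiluminescence by keeping MITF from dimerizing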
# AlphaScreen DR – counter-screen: compounds optically interfering with AlphaScreen; shares compounds with MITF inh; AlphaScreen optical interference counterscreen, cell-free; IC50, µM; 6% of 480 active; call rule not given here
# AlphaScreen intf2 – optically interferes with AlphaScreen signal; shares compounds with MITF inh; LysRS AlphaScreen counterscreen, signal interference, triplicate; inhibition, % at 2.6 µM; 7.6% of 4,700 active;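 active = inhibition above a cutoff derived from the DMSO control wells, cut at about 30% in these data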
# Numbers stand for hits; – = inactive; · = no result shown; ! = a repeat was not active. Sampled rows, rich in hits. Any-hit rate of the full collection: about 3.5%.
SMILES,MITF inh,TEAD-YAP inh,GPR151 ag,FBW7 act,MITF confirm,AlphaScreen intf2,others
Ic1cccc(-c2nc(-c3ccccn3)no2)c1,–,–,–,–,·,·,
COc1cccc(NC(=O)CN(C)CC(=O)Nc2ccc(C)c(F)c2)c1,91.2,–,–,–,–,–,
Cc1nn(C)c(C)c1-c1nc(Nc2ccc(N3CCOCC3)cc2)c2ncn(Cc3ccc(C(F)(F)F)cc3)c2n1,–,–,–,–,·,·,
CC(C)c1cccc(OCCOCCNCCN)c1,51,–,–,–,–,–,
CCOc1ccc(N/C=C/C(=O)c2ccco2)c([N+](=O)[O-])c1,–,–,–,–,·,·,
C/C(=N\Nc1ccc(S(=O)(=O)O)cc1)c1ccc([N+](=O)[O-])o1,60,–,–,–,40,–,AlphaScreen DR=–
Cc1c(C(=O)NCC2COc3ccccc3O2)sc2ncn(CC(=O)N3CC(C)CC(C)C3)c(=O)c12 (stereo not given),–,–,–,–,·,·,
Cc1ccc(N2C(=O)C3C4CC(=O)C(c5ccccc54)C3C2=O)cc1 (stereo not given),–,–,–,–,·,·,
Cc1cc(OCCOCCN2CCCC2)ccc1C(C)C,–,–,–,–,·,·,
CC(=O)Nc1cccc(-c2cnc3c(N4CCN(C)CC4)nccn23)c1,–,–,–,–,·,·,
CC1CCC(N2CCN(Cc3ccc(Cl)cc3)CC2)CC1 (stereo not given),69.0,–,–,–,–,–,
O=C(Cn1cnc2ccccc2c1=O)N1CCN(c2ccc(-c3ccccn3)nn2)CC1,116,–,–,–,112,101,
Oc1cccc(Nc2nc(NCc3ccco3)c3ccccc3n2)c1,–,–,–,–,·,·,
O=S(=O)(NCC1CCCN(Cc2ccccn2)C1)c1cccc2cccnc12 (stereo not given),–,–,–,–,·,·,
O=C(CC1CCCC1)N1CCN(c2ccc(-c3ccccn3)nn2)CC1,111,–,–,–,111,101,
Cc1cnc(-c2cccs2)nc1NC1CC1,–,–,–,–,·,·,
O=[N+]([O-])c1cc([N+](=O)[O-])c2cc[nH]c2c1,69.1,–,–,–,–,–,
CCN1CCN(CC(=O)N(C)c2ccccc2)CC1,67,–,–,–,–,–,
COC(=O)c1cnc(N2CCCCCC2)c2ccccc12,–,–,–,–,·,·,
C=CCc1cc(OC)ccc1OCCCCn1ccnc1,78,–,–,–,–,–,
COCCCNCCOc1ccc(C(C)C)c(C)c1,59.8,–,–,–,–,–,
COc1cc(CN2CCN(S(C)(=O)=O)CC2)ccc1OCc1ccccc1,54,–,–,–,–,–,
CC1=CC(=C2C(=O)NC(=S)NC2=O)C=C(C(F)(F)F)N1CCN(C)C,–,–,–,–,·,·,
CN(C)c1ccc(/C=C/CN2CCC(O)CC2)cc1,–,–,–,–,·,·,
CN(C)CCN(C(=O)c1cccc(Oc2ccccc2)c1)c1nc2ccccc2s1,–,–,–,–,·,·,
SMILES,MITF inh,TEAD-YAP inh,GPR151 ag,FBW7 act,MITF confirm,AlphaScreen intf2,others
CN(C)CCNc1nc(C2COc3ccccc3O2)nc2ccc(-c3cn[nH]c3)cc12 (stereo not given),51.8!,–,–,–,63.6,–,AlphaScreen DR=–
Clc1ccc(N2CCN(Cc3cccnc3)CC2)cc1,51.8,–,–,–,–,–,
COc1ccc(CN2CCN(CC3CC=CCC3)CC2)cc1OC (stereo not given),60.9,–,–,–,–,–,
Cc1ccccc1CN1CCN(C2CCCC2)CC1,57,–,–,–,–,–,
Cc1nnc(C)n1/N=C\c1cccc2ccccc12,66.5,–,–,–,–,–,
CCC(C)N(C(=O)c1ccc([N+](=O)[O-])cc1)C(C)CC (stereo not given),–,–,–,–,·,·,
CC1CN(C(=O)N2CCC(C(=O)NCc3ccc(Cl)cc3)CC2)c2ccccc2O1 (stereo not given),–,–,–,–,·,·,
COc1ccccc1NC(=O)C1=C(C)NC(SCC(=O)Nc2cccc(C)c2C)=C(C#N)C1c1ccco1 (stereo not given),56.1,32.2,–,–,–,–,
Cc1cc2c(Cc3ccc(Br)cc3)n[nH]c(=O)c2c(=O)[nH]1,–,–,–,–,·,·,
N#CC1(C#N)C(c2cccnc2)C(C(=O)c2ccccc2)N2c3ncccc3C=CC21 (stereo not given),71.4,–,–,–,–,–,
Cc1ccc(CNC(=O)CCNS(=O)(=O)c2ccc3[nH]c(=O)ccc3c2)cc1,–,–,–,–,·,·,
COc1ccc(CN2CCN(Cc3ccccc3Br)CC2)c(OC)c1OC,81,–,–,–,–,–,
CCOc1ccc(S(=O)(=O)NCc2ccccc2)c2ccccc12,–,–,–,–,·,·,
CC(=O)Oc1ccccc1N1C(=O)c2ccc(Oc3cccc(N)c3)cc2C1=O,54,–,–,–,70,–,AlphaScreen DR=–
COc1ccc(NC(=O)CCNS(=O)(=O)c2cccc3nonc23)cc1Cl,55.0,–,–,–,–,–,
Clc1ccccc1CN1CCN(Cc2cccnc2)CC1,82.6,–,–,–,–,–,
CCCOC(=O)C1=C(C)NC2=C(C(=O)CC(c3ccc(OC)cc3)C2)C1c1ccccc1Cl (stereo not given),–,–,–,–,·,·,
C=CCn1c(-c2ccccc2)cnc1SCC(=O)Nc1ccccc1,–,–,–,–,·,·,
CC(C)c1ccc(NC(=O)CNCC(c2ccccc2)N(C)C)cc1 (stereo not given),65,–,–,–,–,–,
O=C(COC(=O)c1cc(O)[nH]c(=O)c1)Nc1cc(C(F)(F)F)ccc1Cl,–,–,–,–,·,·,
CC12CCC(C(=O)Nc3ccc(Cl)c(Cl)c3)(CC1=O)C2(C)C (stereo not given),–,–,–,–,·,·,
Cc1cc(C)nc(Nc2ccc(C)c([N+](=O)[O-])c2)n1,–,–,–,–,·,·,
O=C(CNCCOCCO)N1c2ccccc2Sc2ccccc21,74,–,–,–,–,–,
COc1ccc(CN2CCN(C(=O)c3ccncc3)CC2)cc1,74.9,–,–,–,–,–,
Oc1oc(-c2ccc(Cl)cc2)nc1C=Nc1ccc2ccccc2c1,–,–,–,–,·,·,
CC(=O)c1ccc(NC(=O)CSc2nnc(-c3ccncc3)n2CCCN(C)C)cc1,71,–,–,–,–,–,
COCCNCCOc1ccc(C(C)C)c(C)c1,60.4,–,–,–,–,–,
COc1ccc(C(=O)COC(=O)Cc2ccccc2)cc1,–,–,–,–,·,·,
CC(=O)Nc1ccccc1NC(=O)C/C(C)=N/NC(=O)c1ccncc1,–,–,–,–,·,·,
